In PubChem BioAssay (EPA / NIEHS) one finds outcome and AC50 data, which are given here for 32 compounds.

In experiment [1] the target is human Peroxisome Proliferator-activated Receptor delta (PPARd), PPARD (gene 5467) (UniProt Q03181). The experiment can be described thus: ATG_PPARd_TRANS: Attagene TRANS-FACTORIAL HepG2 Assay for human Peroxisome Proliferator-activated Receptor delta (PPARd) (AID 2283002). The gist of the method: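 Read-out is induced reporter mRNA, quantified by RT-PCR with fluorescent labelling and capillary electrophoresis after 24 h dosing. Cells are HepG2 transiently carrying multiple GAL4-UAS reporter units driven by exogenous NR-GAL4 chimeras; DMSO serves as baseline.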

Read-out in experiment [2]: Intercellular Adhesion Molecule 1 (ICAM1), ICAM1 (gene 3383)
Briefly: BSK_3C_ICAM1: BioMAP Diversity Plus: 3C Assay for Intercellular Adhesion Molecule 1 (ICAM1) Biomarker Activity (AID 2283003; active means hit-call score of the fitted dose curve at least 0.9, where 1 is the maximum; inactive means score below 0.9). The note with it: primary human endothelial cells (HUVEC); actives raise or lower the signal. Put shortly:
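Primary human umbilical vein endothelial cells in the BioMAP 3C system were exposed to chemicals for 24 h, then ICAM-1 was quantified by ELISA. Activity was fitted bidirectionally against the DMSO negative control baseline.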

A short description of experiment [3]: BSK_3C_Proliferation: Cell Proliferation Assessment in the BioMAP Diversity Plus: 3C Assay (AID 2283006; active means hit-call score of the fitted dose curve at least 0.9, where 1 is the maximum; inactive means score below 0.9;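 on AC50: potency may reflect either rise or fall in cell number versus DMSO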). The note with it: primary human endothelial cells (HUVEC). Put shortly: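 Human umbilical vein endothelial cells were grown sub-confluent and exposed to chemical for 48 h, then fixed with 10% TCA and stained with 0.1% sulforhodamine B; absorbance at 560 nm gave relative cell number, fitted bidirectionally against DMSO baseline.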

Experiment [4] concerns the target Peroxisome proliferator-activated receptor gamma (Homo sapiens) (UniProt P37231). The experiment can be described thus: ATG_PPARg_TRANS: Attagene TRANS-FACTORIAL HepG2 Assay for human Peroxisome Proliferator-activated Receptor-gamma (PPARg) (AID 2283007). The gist of the method:
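Chimeric NR-Gal4 transactivation is measured in transiently transfected HepG2 cells by reporter mRNA induction at 24 h. Detection uses RT-PCR with fluorescent labelling and capillary electrophoresis; DMSO defines baseline.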

The target of experiment [5] is Nuclear receptor subfamily 1 group I member 2 (Homo sapiens) (UniProt O75469). The experiment can be described thus: ATG_PXR_TRANS: Attagene TRANS-FACTORIAL HepG2 Assay for human Pregnane X Receptor (PXR) (AID 2283008). Put shortly: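 Measures mRNA induction of a GAL4-UAS-driven reporter in human HepG2 cells transiently expressing PXR fused to Gal4, following 24 h treatment. DMSO served as negative control and baseline.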

The target of experiment [6] is human Retinoic Acid Receptor beta (RARb), RARB (gene 5915) (UniProt P10826). Briefly: ATG_RARb_TRANS: Attagene TRANS-FACTORIAL HepG2 Assay for human Retinoic Acid Receptor beta (AID 2283004). Put shortly: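 HepG2 cells were transiently transfected with GAL4-UAS reporter units that report activity of exogenous chimeric NR-Gal4 proteins, then exposed to compound for 24 h. Reporter mRNA was quantified by RT-PCR with capillary electrophoresis fluorescence, as gain of signal over DMSO.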

The target in experiment [7] is Retinoic acid receptor alpha (Homo sapiens) (UniProt P10276). Briefly: ATG_RARa_TRANS: Attagene TRANS-FACTORIAL HepG2 Assay for human Retinoic Acid Receptor alpha (RARa) (AID 2283005).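 On AC50: potency for increased reporter signal meaning RARa activation over DMSO.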 The gist of the method: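 Reporter transcripts, measured by RT-PCR with fluorescent labeling and capillary electrophoresis after 24 h dosing, reflect activity of an exogenous human RARa–GAL4 fusion in transiently transfected HepG2. Fitted for increase relative to DMSO.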

The target in experiment [8] is human RAR-related Orphan Receptor beta (RORb), RORB (gene 6096) (UniProt Q92753). Briefly: ATG_RORb_TRANS: Attagene TRANS-FACTORIAL HepG2 Assay for human RAR-related Orphan Receptor beta (RORb) (AID 2283010). The gist of the method:
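HepG2 cells were transiently transfected with multiplexed GAL4-UAS reporter units expressing chimeric nuclear receptor–GAL4 proteins, then dosed for 24 h. Reporter mRNA was quantified by RT-PCR with fluorescent labelling and capillary electrophoresis; gain of signal was fitted relative to DMSO.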

Experiment [9] addresses human RAR-related Orphan Receptor gamma (RORg), RORC (gene 6097) (UniProt P51449). The experiment can be described thus: ATG_RORg_TRANS: Attagene TRANS-FACTORIAL HepG2 Assay for human RAR-related Orphan Receptor gamma (RORg) (AID 2283011). Put shortly: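 HepG2 cells transiently transfected with GAL4-UAS reporter units and chimeric RORg-Gal4 construct; after 24 h chemical exposure, reporter mRNA measured by RT-PCR with fluorescent capillary electrophoresis, gain of signal fitted against DMSO.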

SMILES strings stand for the structures. Results filed as inconclusive are left out. Activity calls are given as the source filed them. How the source made its calls, unless noted: active means hit-call score of the fitted dose curve at least 0.9, where 1 is the maximum; inconclusive means response in the unintended direction; inactive means score below 0.9.

Chain of Nuclear receptor subfamily 1 group I member 2 (Homo sapiens) (O75469 whole entry, looked up, the tested form may be a part): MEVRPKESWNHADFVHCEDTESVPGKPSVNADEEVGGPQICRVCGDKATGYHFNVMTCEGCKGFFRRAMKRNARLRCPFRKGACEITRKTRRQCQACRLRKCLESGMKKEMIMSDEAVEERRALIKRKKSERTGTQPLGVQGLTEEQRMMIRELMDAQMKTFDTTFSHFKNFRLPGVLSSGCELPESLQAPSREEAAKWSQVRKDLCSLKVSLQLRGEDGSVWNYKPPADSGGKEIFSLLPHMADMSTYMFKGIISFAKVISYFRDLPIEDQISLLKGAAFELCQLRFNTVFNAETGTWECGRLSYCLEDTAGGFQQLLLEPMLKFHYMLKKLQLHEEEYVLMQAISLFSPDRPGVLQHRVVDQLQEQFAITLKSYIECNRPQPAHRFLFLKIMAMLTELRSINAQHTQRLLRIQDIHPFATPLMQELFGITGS
Chain of human RAR-related Orphan Receptor gamma (RORg), RORC (gene 6097) (P51449 whole entry, looked up, the tested form may be a part): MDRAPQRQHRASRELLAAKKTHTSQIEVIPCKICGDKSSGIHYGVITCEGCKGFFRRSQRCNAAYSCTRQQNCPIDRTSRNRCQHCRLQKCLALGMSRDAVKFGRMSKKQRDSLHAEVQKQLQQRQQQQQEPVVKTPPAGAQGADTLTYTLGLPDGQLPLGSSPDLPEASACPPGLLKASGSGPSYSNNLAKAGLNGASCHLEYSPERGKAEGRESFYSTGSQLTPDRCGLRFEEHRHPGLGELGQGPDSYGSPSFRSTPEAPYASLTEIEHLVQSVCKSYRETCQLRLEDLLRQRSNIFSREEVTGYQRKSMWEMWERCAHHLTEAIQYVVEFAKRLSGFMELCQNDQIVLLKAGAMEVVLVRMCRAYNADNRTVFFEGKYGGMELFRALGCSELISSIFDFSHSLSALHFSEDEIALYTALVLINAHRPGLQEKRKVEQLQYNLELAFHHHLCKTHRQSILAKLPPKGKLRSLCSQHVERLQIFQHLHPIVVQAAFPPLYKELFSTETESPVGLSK
Chain of human Peroxisome Proliferator-activated Receptor delta (PPARd), PPARD (gene 5467) (Q03181 whole entry, looked up, the tested form may be a part): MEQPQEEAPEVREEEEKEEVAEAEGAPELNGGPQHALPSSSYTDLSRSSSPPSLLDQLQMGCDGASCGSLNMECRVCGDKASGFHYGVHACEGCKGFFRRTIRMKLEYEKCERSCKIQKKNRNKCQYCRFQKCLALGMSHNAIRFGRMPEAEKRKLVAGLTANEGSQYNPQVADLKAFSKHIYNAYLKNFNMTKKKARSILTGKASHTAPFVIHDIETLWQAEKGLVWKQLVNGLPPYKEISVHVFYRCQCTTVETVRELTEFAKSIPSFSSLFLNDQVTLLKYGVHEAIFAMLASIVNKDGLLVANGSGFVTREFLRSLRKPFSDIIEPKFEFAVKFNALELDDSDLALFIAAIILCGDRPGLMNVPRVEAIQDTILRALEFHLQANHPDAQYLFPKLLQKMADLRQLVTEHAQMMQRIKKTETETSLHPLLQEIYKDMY
Chain of Retinoic acid receptor alpha (Homo sapiens) (P10276 whole entry, looked up, the tested form may be a part): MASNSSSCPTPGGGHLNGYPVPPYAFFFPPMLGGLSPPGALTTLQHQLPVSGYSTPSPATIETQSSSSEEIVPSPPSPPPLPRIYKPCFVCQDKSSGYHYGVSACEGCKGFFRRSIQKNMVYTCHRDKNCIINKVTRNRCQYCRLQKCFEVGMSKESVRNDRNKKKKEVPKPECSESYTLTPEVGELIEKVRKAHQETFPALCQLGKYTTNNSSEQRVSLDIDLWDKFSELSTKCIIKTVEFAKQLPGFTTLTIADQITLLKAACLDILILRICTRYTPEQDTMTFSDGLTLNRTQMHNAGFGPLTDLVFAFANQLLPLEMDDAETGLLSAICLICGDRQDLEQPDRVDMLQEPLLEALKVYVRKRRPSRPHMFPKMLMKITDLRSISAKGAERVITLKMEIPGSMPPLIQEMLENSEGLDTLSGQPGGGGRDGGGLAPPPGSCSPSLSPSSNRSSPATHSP
Chain of human Retinoic Acid Receptor beta (RARb), RARB (gene 5915) (P10826 whole entry, looked up, the tested form may be a part): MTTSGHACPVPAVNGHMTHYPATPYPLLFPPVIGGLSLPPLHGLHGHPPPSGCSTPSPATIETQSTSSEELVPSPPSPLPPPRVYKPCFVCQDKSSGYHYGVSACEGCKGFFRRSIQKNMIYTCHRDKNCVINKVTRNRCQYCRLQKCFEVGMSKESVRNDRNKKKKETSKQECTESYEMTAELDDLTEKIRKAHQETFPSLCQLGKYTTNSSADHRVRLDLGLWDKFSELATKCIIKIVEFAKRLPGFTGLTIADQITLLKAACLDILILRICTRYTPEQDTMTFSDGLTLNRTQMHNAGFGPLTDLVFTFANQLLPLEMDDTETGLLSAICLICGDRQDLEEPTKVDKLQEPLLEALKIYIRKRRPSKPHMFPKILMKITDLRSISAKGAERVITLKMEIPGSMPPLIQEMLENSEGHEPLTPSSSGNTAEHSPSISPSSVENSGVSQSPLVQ
Chain of Peroxisome proliferator-activated receptor gamma (Homo sapiens) (P37231 whole entry, looked up, the tested form may be a part): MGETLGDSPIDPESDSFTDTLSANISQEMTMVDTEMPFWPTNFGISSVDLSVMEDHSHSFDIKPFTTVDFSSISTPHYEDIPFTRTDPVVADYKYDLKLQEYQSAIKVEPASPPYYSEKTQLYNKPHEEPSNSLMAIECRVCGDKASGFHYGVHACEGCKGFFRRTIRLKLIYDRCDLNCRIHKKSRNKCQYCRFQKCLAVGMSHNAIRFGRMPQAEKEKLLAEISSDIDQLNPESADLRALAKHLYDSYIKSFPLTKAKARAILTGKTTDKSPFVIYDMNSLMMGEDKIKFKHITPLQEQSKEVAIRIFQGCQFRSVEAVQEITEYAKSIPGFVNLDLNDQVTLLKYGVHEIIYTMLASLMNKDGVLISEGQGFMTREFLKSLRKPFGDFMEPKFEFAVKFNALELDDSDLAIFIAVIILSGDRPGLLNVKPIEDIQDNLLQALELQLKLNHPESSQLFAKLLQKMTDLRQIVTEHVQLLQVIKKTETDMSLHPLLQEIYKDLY
Chain of human RAR-related Orphan Receptor beta (RORb), RORB (gene 6096) (Q92753 whole entry, looked up, the tested form may be a part): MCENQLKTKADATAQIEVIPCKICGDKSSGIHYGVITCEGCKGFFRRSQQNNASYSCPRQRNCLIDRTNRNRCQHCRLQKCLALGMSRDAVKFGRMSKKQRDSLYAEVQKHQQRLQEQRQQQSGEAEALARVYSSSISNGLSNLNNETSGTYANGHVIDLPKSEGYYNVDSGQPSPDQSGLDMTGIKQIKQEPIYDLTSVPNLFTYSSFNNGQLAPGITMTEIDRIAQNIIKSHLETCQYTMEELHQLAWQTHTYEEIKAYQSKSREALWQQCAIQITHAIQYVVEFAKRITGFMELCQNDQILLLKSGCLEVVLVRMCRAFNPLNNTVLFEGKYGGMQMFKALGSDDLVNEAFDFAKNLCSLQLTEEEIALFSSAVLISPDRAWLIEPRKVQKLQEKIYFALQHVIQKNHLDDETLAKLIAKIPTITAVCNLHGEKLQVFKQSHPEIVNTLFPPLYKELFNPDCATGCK

Take `CCc1c(C(=O)NN2CCCCC2)nn(-c2ccc(Cl)cc2Cl)c1-c1ccc(Br)cc1`: the call in experiment [1], in [2] and in experiment [5] was inactive. For the same compound, the AC50 (usually the midpoint of the concentration-response curve, whichever way the signal moves) was 6.79 µM (active) in [3] and 0.0976 µM (active) in experiment [4].
Regarding `Oc1ccc2ccccc2c1N=Nc1ccccc1`, the outcome in experiment [2], in experiment [6], in experiment [7], in experiment [3], in experiment [5] and in experiment [8] was inactive. The AC50 in [4] is 3.87 µM (active).
On to `CCCCN(CCCC)CCCC`, for which the result in experiment [1], in [2], in experiment [3], in experiment [5] and in experiment [9] was inactive.
As for `CC1=C(/C=C/C(C)=C/C=C/C(C)=C/CO)C(C)(C)CCC1`, the result in experiment [2] and in experiment [6] was inactive. The concentration at half-maximal activity (AC50) in experiment [7] is 0.073 µM (active); in experiment [3] it was 27.6 µM (active); in experiment [4], 28.1 µM (active); in [5] it was 0.28 µM (active).
In the case of `Cc1cc(NC(=O)C(=O)O)cc(C)c1Oc1ccc(O)c2c1CCC2`, the compound was classed as inactive in experiment [1], in experiment [2], in experiment [3], in [5] and in [9].
As to `COc1ccc2c(c1)c(CC(=O)O)c(C)n2C(=O)c1ccc(Cl)cc1`, the result in experiment [1], in experiment [2], in [3], in [5] and in experiment [8] was inactive.
Consider `NCCO`, for which the outcome in [2], in experiment [6], in [7], in experiment [3] and in [8] was inactive.
On to `Cc1cc(=O)[nH]c(=S)[nH]1`, for which the result in experiment [1], in [2], in experiment [3], in experiment [8] and in experiment [9] was inactive.
Turning to `COc1cc(C=O)ccc1O`, the compound was classed as inactive in experiment [1], in [2], in [3], in experiment [8] and in [9].
`Nc1ccc2c(c1)C(=O)c1ccccc1C2=O`: the result in [2], in [6], in experiment [3], in experiment [5] and in [9] was inactive. Besides, in [4], the AC50 is 21 µM (active).
As for `CCCc1cc(=O)[nH]c(=S)[nH]1`, the call in [1], in experiment [2], in experiment [3], in experiment [4] and in experiment [8] was inactive.
Take `CCCCCCCCCCO`: the outcome in [2] and in experiment [6] was inactive. Further, the results for the AC50 in [3] and in experiment [4] were 33 µM (active) and 41.1 µM (active), respectively.
For the compound `Cc1ccccc1Cl`, the result in experiment [1], in experiment [2], in experiment [3] and in experiment [5] was inactive.
As for `Cc1ccc(N(C)C)cc1`, the result in experiment [1], in experiment [2], in [3] and in experiment [5] was inactive.
Regarding `CN1CCCC1=O`, the result in experiment [2], in [6], in experiment [7], in experiment [3], in [5] and in experiment [8] was inactive. Besides, the call in experiment [9] was inactive.
As to `CC(=O)Oc1ccccc1C(=O)O`, the result in experiment [2], in experiment [6], in [7], in experiment [3] and in experiment [5] was inactive. Besides, in [4], the AC50 is 61.7 µM (active).
As to `CC(=O)OCCOCCOCCOC(C)=O`, the outcome in experiment [2], in [6], in experiment [7], in experiment [3] and in experiment [4] was inactive.
Consider `Cc1ccc(C(C)C)c(O)c1`, for which the result in experiment [2], in experiment [6], in [3], in [4], in experiment [5] and in [9] was inactive.
Take `COc1cc(S(=O)(=O)O)c(C)cc1N=Nc1c(O)ccc2cc(S(=O)(=O)O)ccc12`: the result in [1], in [2], in [3], in experiment [4] and in experiment [9] was inactive.
Consider `CC=Cc1ccc(O)c(OC)c1`, for which the result in [2], in [6], in experiment [3], in [5] and in experiment [9] was inactive. In addition, the AC50 in experiment [4] was 61.5 µM (active).
Take `COc1cccc2c1C(=O)c1c(O)c3c(c(O)c1C2=O)C[C@@](O)(C(=O)CO)C[C@@H]3O[C@H]1C[C@H](N)[C@H](O)[C@H](C)O1`: the compound was called inactive in experiment [1], in [4] and in experiment [5].
As for `Nc1ccc(S(=O)(=O)c2ccc(N)cc2)cc1`, the compound was called inactive in experiment [1], in experiment [2], in [3], in [4], in [5] and in experiment [9].
On to `CCOc1ccc2c(c1)C(C)=CC(C)(C)N2`, for which the results for the AC50 in [1], in [4] and in experiment [5] were 170 µM (active), 28.7 µM (active) and 1.86 µM (active), respectively. Besides, the outcome in experiment [2], in experiment [3], in experiment [8] and in experiment [9] was inactive.
With `CCCCCCCCCCCCCCCC`, the result in experiment [2], in experiment [6], in [7] and in experiment [3] was inactive.
With `COc1cc(/C=C/C(=O)CC(=O)/C=C/c2ccc(O)c(OC)c2)ccc1O`, the compound was called inactive in experiment [1], in [7] and in [5]. Besides, the AC50 in experiment [4] is 8 µM (active).
For the compound `CNC(=O)[C@H]1O[C@@H](n2cnc3c(NCc4cc(Cl)ccc4OCc4cc(C)no4)ncnc32)[C@H](O)[C@@H]1N`, the compound was classed as inactive in [1], in [2], in experiment [3], in [4], in experiment [5] and in experiment [9].
`CNCc1cc(F)ccc1Oc1ccc(Cl)c(Cl)c1`: the compound was called inactive in experiment [1], in experiment [2], in experiment [4], in experiment [5] and in experiment [9]. In addition, the AC50 in experiment [3] is 23.9 µM (active).
Consider `Clc1cc(Cl)c(Cl)cc1Cl`, for which the compound was called inactive in [1], in [2], in experiment [3] and in experiment [5].
For `CC(=O)OC/C=C(\C)CCC=C(C)C`, the compound was classed as inactive in experiment [1], in [2], in [3], in experiment [4], in [5] and in [8]. Further, in [9], the call was inactive.
Take `O=C(N[C@@H](Cc1ccccc1)[C@@H](O)C(=O)N1C[C@@H](O)[C@@H](O)C1)c1cc2cc(Cl)ccc2[nH]1`: the result in experiment [1], in experiment [2], in [3], in experiment [4], in experiment [5] and in [8] was inactive. The result in experiment [9] was inactive.
Turning to `O=c1[nH]cc(F)c(=O)[nH]1`, the result in experiment [1], in [2] and in experiment [8] was inactive. The AC50 in experiment [3] is 7.81 µM (active).
`Cc1nc(C)nc(N2C[C@@H](C)N(c3ccnc([C@@H](C)O)n3)[C@@H](C)C2)n1`: the outcome in experiment [2] and in experiment [3] was inactive. Besides, in [5], the AC50 is 82.4 µM (active).
